Measurements as given in PubChem BioAssay AID1259339 (Broad Institute, 2017).
Values without a mark were called inactive. Active and inactive are the calls of the source.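 Rule for the calls: active = fitted AC50 no higher than ten times the top tested dose (cut at about 90 µM in these data); inconclusive = flat curve with 30 to 70% signal loss, or bad fit; inactive = AC50 beyond ten times the top dose.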

Test: TruHit bead signal quenchers or artefacts – biochemical, TruHit kit, artefact control, dose response (AID 1259339)
Details: TruHit alphaLISA kit signal interference counterscreen; series mostly up to 80 µM
With `Cc1cccc(Nc2nc(C(=O)Nc3cc(F)ccc3F)nc3ccccc23)c1` the AC50 was “inactive”. For `Cc1ccc(-c2cc(C(=O)NCc3ccco3)c3ccccc3n2)o1`, the AC50 was 64.5 µM (active). In the case of `CCCc1oc(C(=O)O)cc1CN`, the AC50 is reported as “inactive”. In the case of `COc1ccc(S(=O)(=O)c2ccccc2)cc1NS(=O)(=O)c1cccc(C(=O)O)c1`, the AC50 is reported as “inactive”. With `Cc1ccc(C(=O)Nc2cnc(N3CCC(C(N)=O)(N4CCCCC4)CC3)c(C(=O)O)c2)cc1` the AC50 was “inactive”. With `CC1(C)Cc2ccccc2-c2nc(-c3ccccc3)oc(=O)c21` the AC50 was 33.4 µM (active). In the case of `NC(=O)C1(N2CCCCC2)CCN(c2ncc(NC(=O)c3ccc(Cl)cc3)cc2C(=O)O)CC1`, the AC50 is reported as 81.9 µM (active). With `O=C1C=C(c2ccccc2)Nc2ccccc2N1` the AC50 was “inactive”. In the case of `O=C(NC1CC1)c1cc(-c2ccco2)nc2ccccc12`, the AC50 is reported as “inactive”. In the case of `NC(=O)C1(N2CCCCC2)CCN(c2ccc(NC(=O)c3ccccc3F)cc2C(=O)O)CC1`, the AC50 is reported as “inactive”. With `CC(C(=O)N1CCCC1)N1CCN(c2ccccc2O)CC1` (stereo unspecified) the AC50 was “inactive”. For `NC(=O)C1(N2CCCCC2)CCN(c2ccc(NC(=O)c3cccc(Cl)c3)cc2C(=O)O)CC1`, the AC50 was “inactive”. For `O=S(=O)(c1ccc2nc(-c3ccco3)c(-c3ccco3)nc2c1)N1CCOCC1`, the AC50 was 26.8 µM (active). For `O=C(O)c1ccccc1/C=N/NC(=O)c1cc(-c2ccco2)nc2ccccc12`, the AC50 was 36 µM (active). In the case of `CCn1ccnc1C1CCN(C(=O)CCn2c(C)nc3ccccc32)CC1`, the AC50 is reported as “inactive”. With `O=C(COC(=O)CCC(=O)c1cccs1)NCc1ccco1` the AC50 was “inactive”. With `Cc1ccc2cc(CN(Cc3ccco3)S(C)(=O)=O)c(=O)[nH]c2c1` the AC50 was “inactive”. In the case of `O=C(Nc1nc(-c2ccccn2)cs1)c1cccc(-n2cnnn2)c1`, the AC50 is reported as “inactive”. With `CCOc1ccccc1NC(=O)N1CCCC(c2nccn2CCOC)C1` (stereo unspecified) the AC50 was “inactive”. Molecule `CCN1CCN(C(=O)c2cc(-c3ccco3)nc3ccccc23)CC1` has an AC50 greater than 160 µM. For `C[C@H](CO)N1C[C@H](C)[C@@H](CN(C)CC2CCCCC2)OCCCC[C@H](C)Oc2ccc(NS(=O)(=O)c3ccc(F)cc3)cc2C1=O`, the AC50 was “inactive”. With `Cc1ccc(-c2nnc(-c3nc(Nc4nc5ccccc5s4)c4ccccc4n3)o2)cc1` the AC50 was “inactive”. With `COCCC(=O)N1CCCC2(CCN(CCN3CCCC3)C2=O)C1` (stereo unspecified) the AC50 was “inactive”. With `CCOC(=O)C1CCN(C(=O)CN(Cc2ccccc2)S(C)(=O)=O)CC1` the AC50 was “inactive”. With `Cc1ccc(N2C(=O)c3ccccc3C2C(=O)c2ccc(O)cc2O)cc1` (stereo unspecified) the AC50 was “inactive”. For `O=C(NCCCN1CCOCC1)c1cc(-c2ccco2)nc2ccccc12`, the AC50 was 27.5 µM (active). In the case of `COc1cccc(NC(=O)CN(C)C(=O)c2cc3c(s2)CCC3)c1`, the AC50 is reported as 74.6 µM (active). For `c1coc(-c2cn3ccc4ccccc4c3n2)c1`, the AC50 was 81.7 µM (active). In the case of `CC1CCN(c2nc(-c3ccco3)c3c(c2C#N)CC(C)(C)OC3)CC1`, the AC50 is reported as 33.5 µM (active). In the case of `O=C(COC(=O)c1ccc(S(=O)(=O)NCc2ccco2)cc1)Nc1ccc(Cl)cn1`, the AC50 is reported as greater than 160 µM. In the case of `O=C(CN1CCOC1=O)N1CCC2(CCC(=O)N(CCCn3ccnc3)C2)CC1`, the AC50 is reported as “inactive”. For `CC1=CCC(C(=O)O)C(C(=O)NC2CCCCC2)C1` (stereo unspecified), the AC50 was “inactive”. For `COc1ccc(NC(=O)c2nc(Nc3ccccc3)c3ccccc3n2)cc1`, the AC50 was “inactive”. With `CCCN1CCCn2nc(CNC(=O)[C@@H](N)Cc3ccc(O)cc3)cc2C1` the AC50 was “inactive”. With `O=C1CS/C(=N\N=C\c2ccco2)N1c1ccccc1` the AC50 was 30.8 µM (active). For `NC(=O)C1(N2CCCCC2)CCN(c2ncc(NC(=O)c3ccccc3F)cc2C(=O)O)CC1`, the AC50 was “inactive”.
